Compound activity (PubChem BioAssay)
Compounds with a hit are over-represented: about 2.2% of the library has one in this group of screens.
aSyn rescue: alpha-synuclein toxicity inhibition in yeast; Potency, µM (titrated, usually from 46.1 µM), for the others: at the highest dose growth rescue (activation), usual class: activators; Yeast expressing alpha-synuclein, growth rescue, BacTiter-Glo, 24 h; AID 652106; actives 0.14% (n = 370,000); note: % of control where 0% means no effect; nearly all actives have a fitted effect of over 65% in size
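Rescue of yeast growth: cells expressing toxic alpha-synuclein, induced in galactose at OD600 0.02, incubated with compound 24 h at 30 C. ATP luminescence quantified growth; inhibitors of toxicity appear as activators.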
Mito fusion yeast: mitochondrial division inhibition or fusion activation; S. cerevisiae fusion-defective mutant growth rescue, CellTiterGlo 48 h; Potency, µM (series often up to 46.1 µM), inactives show at the highest dose growth rescue (activation), most hits filed as activators; actives 0.23% (n = 320,000); note: % of control where 0% means no effect; nearly all actives have a fitted effect of over 45% in size
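Read-out: ATP-based luminescence (CellTiterGlo, 10 min ambient) reporting growth of fusion-defective ts yeast after 48 hours at 37C on glycerol/ethanol YPEG medium in the presence of compound.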
FUS suppressor: suppressors of FUS proteinopathy in yeast. S. cerevisiae FUS-expressing, growth rescue, OD600, 24 h. Potency, µM (titrated, usually from 76.6 µM), actives largely listed as activators. actives 0.24% (n = 390,000). AID 1347120;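 note: plate controls were DMSO vehicle for no effect and reference control for full effect; nearly all actives have a fitted effect of over 55% in size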
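Yeast expressing FUS under galactose induction, OD 0.005 in 2% galactose medium; compounds in a dilution series, 24 h at 30C. Growth rescue by absorbance at 600 nm; CP55940 positive control, DMSO negative.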
TDP43 rescue: inhibitors of TDP-43 toxicity in yeast; Potency, µM (highest dose often 46.1 µM), for the others: at the top dose growth rescue (activation), usual class: activators; AID 652104; actives 1.8% (n = 410,000); TDP-43 expressing yeast growth rescue, BacTiter-Glo, 24 h; note: % of control where 0% means no effect; nearly all actives have a fitted effect of over 50% in size
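Yeast cells expressing TDP-43 under galactose induction are exposed to compounds for 24 hr at 30 deg C. BacTiter-Glo luminescence measures growth, so protective compounds score as activators.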
Abeta yeast res: restores growth of yeast expressing A-beta42 peptide. yeast expressing A-beta42, growth rescue, OD600, 48 h; response scale: 0% DMSO, 100% iron-clioquinol control. actives 0.063% (n = 410,000). AID 1347071. Potency, µM (top dose mostly 46.1 µM), actives largely listed as activators; note: nearly all actives have a fitted effect of over 55% in size
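Yeast A-beta toxicity model in growth medium with pinned compounds, 48 h at 30 C; growth read as absorbance at 600 nm. Normalized to FeCl3/clioquinol equimolar mix (positive) and DMSO (negative).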
An asterisk follows results filed as active; i = inactive; ? = inconclusive; . = no result given; [ ] = dose if it differs, or a comment. Calls come from the whole dose curve; as a rule, active = well fitted curve in the direction sought with a large enough effect; inconclusive = small, poorly fitted or top-dose-only effect, or another doubt; inactive = no such curve, though single readings can be large; an effect the other way counts as inactive or inconclusive. Potency is the fitted concentration of half-maximal effect.

SMILES	aSyn rescue	Mito fusion yeast	FUS suppressor	TDP43 rescue	Abeta yeast res
COc1cccc(/C=N/Nc2snc(SC)c2C#N)c1O	-14%	5µM*	.	-11%	i
CC(=O)Nc1cccc(C(=O)/C=C/c2ccc(/C=C/C(=O)c3cccc(NC(C)=O)c3)cc2)c1	.	-5%	.	.	.
CCOC(=O)[C@]12CCCC=C1N(Cc1ccccc1)C(=O)[C@H](CC(=O)NCC13CC4CC(CC(C4)C1)C3)C2	6%	.	13µM*	-5%	i
Cn1cccc1C(=O)OCC(=O)Nc1cc(C(C)(C)C)nn1-c1ccccc1	7%	4%	i	35µM*	i
Cc1nonc1OCCNc1ccc([N+](=O)[O-])cc1[N+](=O)[O-]	8%	-7%	.	?	?
COc1ccc(Cc2c(-c3ccccc3)nc3ccc(Cl)cn23)c(C)c1	5%	.	i	0%	i
CCN(CC)c1ncnc2c1sc1nc(C)cc(C)c12	0%	6%	i	22µM*	i
Cc1ccc(NC(=S)NCc2ccccc2)cc1C	12%	.	i	13µM*	i
Fc1cccc(Cl)c1CNc1n[nH]c(-c2ccco2)n1	.	.	i	?	i
O=C(CC1C(=O)OCCN1Cc1ccccc1)Nc1ccc(F)cc1 (stereo not drawn)	.	.	i	13µM*	i
Cc1ccc(F)cc1C(=O)N1CCCC(c2cc(C(=O)Nc3ccccc3Cl)no2)C1 (stereo not drawn)	26%	.	?	35µM*	i
CC(C)N(C(=O)CSc1nc2ccc(Cl)cc2[nH]1)c1ccccc1	.	.	i	35µM*	i
C=CCc1ccccc1OCC(=O)N/N=C/c1ccc(OC(C)=O)cc1OC(C)=O	13µM*	-18%	i	-8%	i
O=C(CCC(=O)OCc1ccc(C(=O)Oc2ccc(Cl)cc2)cc1)Nc1ccccc1	-4%	-8%	i	-3%	i
CCc1ccccc1NC(=O)CSc1nccn1C	7%	.	i	-3%	i
Cc1ccc(CNC(=O)Cn2c(=O)cc(-c3ccccc3)c3c(C)nn(C)c32)cc1	.	.	i	22µM*	i
O=C(Cn1nnc(-c2ccccc2F)n1)Nc1ccc(Cl)cc1	.	.	i	.	.
O=C(Nc1nc2ccc(F)cc2s1)c1ccccn1	11µM*	8%	i	-16%	?
CCOC(=O)c1c(NC(=O)C(C)Oc2ccccc2F)sc(C(C)=O)c1C (stereo not drawn)	.	.	i	3%	i
Cc1cccc(C)c1NC(=O)C1C(c2ccc3c(c2)OCO3)=Nc2ccccc2N1C(=O)c1ccccc1 (stereo not drawn)	3%	.	i	?	i
Cc1cnc2c(C)ccc(C)c2c1/C=C/c1ccc(N(C)C)cc1	-3%	.	.	.	.
Cc1ccc(Cl)cc1N1CCN(C(=O)C2CCN(S(=O)(=O)c3cn(C)cn3)CC2)CC1	.	.	i	18%	i
Cc1ccc([N+](=O)[O-])cc1-c1[nH]c(-c2ccc(O)c(O)c2)nc1-c1ccccc1	0%	5%	20µM*	17%	i
CC1=NN(/C(=N\c2nnc(C)s2)Nc2ccc(C)cc2)[C@H](c2ccc(C)cc2)S1	5%	22%	i	13µM*	i
CC(Cc1cccs1)NC(=S)Nc1ccc(Cl)cc1 (stereo not drawn)	-18%	15%	i	-14%[0.397 µM]	?
SMILES	aSyn rescue	Mito fusion yeast	FUS suppressor	TDP43 rescue	Abeta yeast res
Cc1cc(C)c(NC(=O)c2sc3nc4c(cc3c2N)C(=O)CC(C)(C)C4)c(C)c1	-2%	13µM*	?	20µM*	i
CCCn1c(N)c(N2CCCCC2)c(=O)n(CC(=O)Nc2ccc(C(C)=O)cc2)c1=O	1%	.	i	21%	i
C/C(=N/NC(=O)c1cc2ccccc2cc1O)C1C(=O)c2ccccc2C1=O	-2%	15%	7.1µM*	16%	i
O=C(COC(=O)c1c(Cl)cccc1Cl)Nc1ccccc1Br	3%	?	.	14µM*	i
Cc1cc(NC(=O)c2cccnc2)ccc1Br	-7%	8%	i	11µM*	i
O=C(NNc1nc2ccccc2s1)c1ccc(F)cc1	-5%	3%	.	?	i
COc1ccc(CCNC(=O)CCCn2c(=O)c3cccn3c3ccc(F)cc32)cc1OC	.	.	i	14%	i
O=C(c1ccc2c(c1)CCN2S(=O)(=O)c1ccc(Cl)cc1)N1CCN(c2ccccc2)CC1	.	.	i	6%	i
N#C/C(=C/c1ccc(N2CCCCCC2)o1)c1ccc(Cl)cc1	-61%	-2%	22µM*	-94%	i
CCc1ccc(S(=O)(=O)c2nnn3c2nc(N2CCN(c4ccccc4)CC2)c2cc(Cl)ccc23)cc1	.	.	i	5%	i
O=C1c2ccsc2SCCN1Cc1ccc(F)cc1	?	-4%	i	?	i
c1nc(N2CCOCC2)c2c3c(sc2n1)CCCC3	5%	9%	i	15%	i
O=c1oc2ccccc2n1CCCOc1ccccc1Cl	.	.	i	16µM*	i
COc1ccc([N+](=O)[O-])cc1NC(=O)C(C)OC(=O)CC1CCCC1 (stereo not drawn)	-10%[1.84 µM]	15%	?	20µM*	i
N/C(=N\OC(=O)CCC1CCCC1)c1cccc([N+](=O)[O-])c1	-17%	5%	i	20µM*	i
Cc1cccc(-c2noc(-c3ccccc3NC(=O)C3CC(=O)N(c4ccccc4C)C3)n2)c1 (stereo not drawn)	.	.	i	14%	i
CC(=O)c1c(N2CCOCC2)nc2ccc(Br)cc2c1-c1ccccc1	9%	1%	i	14µM*	i
COc1ccc(Cl)cc1NC(=S)NCCc1ccc(F)cc1	-13%	2%	i	32µM*	?
Clc1ccc(CSc2nnc(CNc3cccc(Cl)c3)o2)cc1	8.9µM*	?	i	-29%	i
CC(C)CNC(=O)OCc1cn(Cc2cc(F)ccc2F)nn1	.	.	i	.	.
C(=C\c1c[nH]c2ccccc12)/c1ccnc2ccccc12	3%	.	.	.	.
Clc1ccc(CSc2nnc(-c3ccccn3)n2Cc2cccs2)cc1Cl	11%	.	?	?	i
O=C1c2ccccc2S(=O)(=O)c2cc(C(=O)N3CCN(c4ccccc4)CC3)ccc21	21%	.	i	18µM*	i
COc1ccc(C2=CC(=O)C[C@H](c3ccc(Cl)cc3)C2)cn1	5%	?	i	18µM*	i
CCOC(=O)c1c(C)[nH]c(CCC(=O)NCc2ccc(CC)cc2)c1C	.	.	i	20%	i
O=C(NC1CCCCC1)c1ccc(-c2ccccc2F)o1	1%	.	.	13µM*	i
